Measured values: PubChem BioAssay
The source made the active and inactive calls.

Legend:
[1] = tested on: Plasmodium falciparum Sir2 (PF13_0152, Sir2A); experiment: Plasmodium falciparum Sir2A binding compounds – biochemical, small-molecule microarray, 635 nm fluorescence, primary screen (AID 1098); settings: fluorescence 635 nm, higher = more signal;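 also: score merges spot fluorescence intensity with its signal-to-noise ratio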
[2] = probe aDKK1 binding to arrayed compounds – biochemical, biotinylated probe, 635/667 nm fluorescence, primary screen (AID 1099); settings: small-molecule microarray, higher = more signal;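 also: score merges 667nm spot fluorescence with signal to noise across triplicate slides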
[3] = probe aCHRDL2 binding to arrayed compounds – biochemical, biotinylated probe, 635/667 nm fluorescence, primary screen (AID 1100); settings: small-molecule microarray, higher = more signal
[4] = change in splice reporter luminescence, either direction, cell-based, HEK293, spliceosome inhibition project, primary screen (AID 1101); settings: HEK293 splicing luciferase reporter, 24 h, higher = more signal, called active from +8 up or from −8 down;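 also: HEK293 cells carrying a splicing-competent luciferase reporter gene; test concentration not given here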
[5] = target: Fibroblast growth factor 10 (Homo sapiens) (UniProt O15520); experiment: compounds binding fibroblast growth factor 10 – biochemical, small-molecule microarray, 635 nm fluorescence, primary screen (AID 1102); settings: FGF10 binding, fluorescence 635 nm, higher = more signal
Chain of Fibroblast growth factor 10 (Homo sapiens) (O15520 whole entry, looked up): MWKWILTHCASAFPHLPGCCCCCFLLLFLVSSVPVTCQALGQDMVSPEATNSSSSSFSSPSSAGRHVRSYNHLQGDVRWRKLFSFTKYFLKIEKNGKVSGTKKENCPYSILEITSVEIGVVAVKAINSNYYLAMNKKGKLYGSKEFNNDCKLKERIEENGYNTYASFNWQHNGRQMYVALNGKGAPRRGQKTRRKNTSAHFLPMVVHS

[6] = tested on: glycogen synthase kinase-3 (GSK3A per assay name; protocol says GSK3B); experiment: compounds binding glycogen synthase kinase-3 – biochemical, small-molecule microarray, 635 nm fluorescence, GSK3A, primary screen (AID 1103); settings: fluorescence 635 nm, higher = more signal; also: the record names both GSK3A and GSK3B
[7] = target: Epidermal growth factor receptor (Homo sapiens) (UniProt P00533); experiment: compounds binding epidermal growth factor receptor – biochemical, small-molecule microarray, 635 nm fluorescence, primary screen (AID 1104); settings: EGFR binding, higher = more signal;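 also: score merges 667 nm emission intensity with spot signal to noise over triplicate slides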
Chain of Epidermal growth factor receptor (Homo sapiens) (P00533 whole entry, looked up): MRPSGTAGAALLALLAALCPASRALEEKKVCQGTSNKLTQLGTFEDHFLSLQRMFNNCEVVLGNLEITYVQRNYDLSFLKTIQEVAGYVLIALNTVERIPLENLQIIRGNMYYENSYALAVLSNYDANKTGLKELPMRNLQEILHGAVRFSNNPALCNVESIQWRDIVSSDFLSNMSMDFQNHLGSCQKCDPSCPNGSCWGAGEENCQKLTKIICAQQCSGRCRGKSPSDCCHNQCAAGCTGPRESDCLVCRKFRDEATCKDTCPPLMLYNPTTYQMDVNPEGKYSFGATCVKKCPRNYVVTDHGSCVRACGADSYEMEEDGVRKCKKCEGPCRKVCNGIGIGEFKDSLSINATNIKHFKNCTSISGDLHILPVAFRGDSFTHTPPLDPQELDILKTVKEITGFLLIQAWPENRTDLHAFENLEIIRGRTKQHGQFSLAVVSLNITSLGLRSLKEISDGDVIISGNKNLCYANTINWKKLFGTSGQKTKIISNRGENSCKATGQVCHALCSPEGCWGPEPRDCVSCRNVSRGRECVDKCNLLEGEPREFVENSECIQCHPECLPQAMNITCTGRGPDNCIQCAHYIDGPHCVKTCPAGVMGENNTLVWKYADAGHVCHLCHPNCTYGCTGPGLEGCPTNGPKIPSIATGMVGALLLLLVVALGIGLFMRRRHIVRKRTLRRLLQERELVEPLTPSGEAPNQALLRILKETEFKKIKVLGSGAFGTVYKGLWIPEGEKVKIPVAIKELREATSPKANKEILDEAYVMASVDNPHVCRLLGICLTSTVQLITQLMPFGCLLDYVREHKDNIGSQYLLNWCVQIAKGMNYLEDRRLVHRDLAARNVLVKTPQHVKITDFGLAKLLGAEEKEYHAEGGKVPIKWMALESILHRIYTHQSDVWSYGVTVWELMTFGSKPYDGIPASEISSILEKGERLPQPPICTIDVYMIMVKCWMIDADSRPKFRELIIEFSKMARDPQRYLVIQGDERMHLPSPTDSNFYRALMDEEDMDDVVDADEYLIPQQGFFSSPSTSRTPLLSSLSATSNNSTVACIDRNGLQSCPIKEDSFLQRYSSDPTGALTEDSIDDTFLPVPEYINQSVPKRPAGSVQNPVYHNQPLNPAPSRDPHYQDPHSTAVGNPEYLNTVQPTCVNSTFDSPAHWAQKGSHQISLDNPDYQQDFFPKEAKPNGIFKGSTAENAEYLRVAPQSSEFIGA

[8] = target: Follistatin-related protein 3 (Homo sapiens) (UniProt O95633); experiment: compounds binding follistatin-related protein 3 – biochemical, small-molecule microarray, 635 nm fluorescence, primary screen (AID 1105); settings: FSTL3 binding, higher = more signal;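 also: score merges emission near 667 nm and signal to noise per printed spot across three slides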
Chain of Follistatin-related protein 3 (Homo sapiens) (O95633 whole entry, looked up): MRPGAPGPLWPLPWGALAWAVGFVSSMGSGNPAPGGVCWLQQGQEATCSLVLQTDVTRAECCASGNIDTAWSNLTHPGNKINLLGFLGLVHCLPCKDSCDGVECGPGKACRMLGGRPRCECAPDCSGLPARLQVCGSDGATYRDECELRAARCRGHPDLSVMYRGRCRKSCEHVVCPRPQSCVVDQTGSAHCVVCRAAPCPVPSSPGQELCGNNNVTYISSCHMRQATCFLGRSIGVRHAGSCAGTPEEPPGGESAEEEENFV

[9] = target: Dickkopf-related protein 1 (Homo sapiens) (UniProt O94907); experiment: small molecules binding DKK1 protein – biochemical, small-molecule microarray, 635 nm fluorescence scan, primary screen (AID 1106); settings: higher = more signal;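 also: score merges emission near 667 nm with signal to noise over three replicate slides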
Chain of Dickkopf-related protein 1 (Homo sapiens) (O94907 whole entry, looked up): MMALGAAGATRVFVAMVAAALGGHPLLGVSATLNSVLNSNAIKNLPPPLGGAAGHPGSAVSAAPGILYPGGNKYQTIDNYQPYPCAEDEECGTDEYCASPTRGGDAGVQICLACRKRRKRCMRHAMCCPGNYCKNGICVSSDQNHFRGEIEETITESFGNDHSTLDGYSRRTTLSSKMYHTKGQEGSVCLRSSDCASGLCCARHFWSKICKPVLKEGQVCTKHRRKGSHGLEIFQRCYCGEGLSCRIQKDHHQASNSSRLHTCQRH

[10] = tested on: Inhibin beta A chain (activin A); experiment: small molecules binding activin A – biochemical, small-molecule microarray, 635 nm fluorescence scan, primary screen (AID 1107); settings: INHBA, higher = more signal;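 also: mouse activin A protein probed at 4.33 µg/mL on printed slides; score merges bound-protein fluorescence near 667 nm with spot signal-to-noise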
[11] = tested on: Human papillomavirus type 1a protein E7 (residues 44-93); experiment: small molecules binding HPV E7 44-93 – biochemical, small-molecule microarray, residues 44-93, 635 nm fluorescence, primary screen (AID 1108); settings: fluorescence 635 nm, higher = more signal;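 also: E7 fragment applied at 1 µg/mL in TBST for 1 h at 4 C; score combines spot fluorescence with its signal to noise ratio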
[12] = hepatitis C replication reporter changes, two-sided – Huh7 cells, luciferase reporter, HCV replication inhibitor project, primary screen (AID 1109); settings: Huh7 HCV replicon luciferase reporter, 48 h; higher = more signal;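 also: huh7 hepatoma cells harbouring a luciferase neomycin HCV replicon reporter; luciferase luminescence as measure of HCV replicon replication; test concentration not given here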
[13] = target: Left-right determination factor 2 (Homo sapiens) (UniProt O00292); experiment: small molecules binding LEFTY2 protein – biochemical, small-molecule microarray, 635 nm fluorescence scan, primary screen (AID 1110); settings: higher = more signal
Chain of Left-right determination factor 2 (Homo sapiens) (O00292 whole entry, looked up): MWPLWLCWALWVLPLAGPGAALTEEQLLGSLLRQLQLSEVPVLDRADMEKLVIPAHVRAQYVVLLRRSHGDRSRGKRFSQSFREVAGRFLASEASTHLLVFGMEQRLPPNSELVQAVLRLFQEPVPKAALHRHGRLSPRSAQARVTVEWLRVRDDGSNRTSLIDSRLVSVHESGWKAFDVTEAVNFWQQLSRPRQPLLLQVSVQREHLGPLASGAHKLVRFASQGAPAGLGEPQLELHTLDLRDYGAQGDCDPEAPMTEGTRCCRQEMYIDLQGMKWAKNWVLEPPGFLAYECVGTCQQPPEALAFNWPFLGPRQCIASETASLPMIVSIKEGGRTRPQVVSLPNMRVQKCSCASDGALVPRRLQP

[14] = target: Calmodulin-1 (Homo sapiens) (UniProt P0DP23); experiment: small molecules binding calmodulin-1 with EGTA – biochemical, small-molecule microarray, Cy5-labelled CALM1, profiling panel (AID 1111); settings: Cy5-CALM1 binding fluorescence, higher = more signal;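 also: labelled calmodulin applied in Tris saline Tween buffer holding calcium plus EGTA and DTT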
[15] = target: Calmodulin-1 (Homo sapiens) (UniProt P0DP23); experiment: small molecules binding Ca-loaded calmodulin-1 – biochemical, small-molecule microarray, Cy5-labelled CALM1, plus calcium, artefact control for SMM control-protein annotation, profiling panel (AID 1112); settings: Cy5-CALM1 binding fluorescence, higher = more signal;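 also: score merges spot fluorescence with signal to noise from triplicate slides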
[16] = probe aWnt5a binding to arrayed compounds – biochemical, biotinylated probe, 635/667 nm fluorescence, primary screen (AID 1113); settings: small-molecule microarray, higher = more signal;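 also: score merges 667 nm fluorescence intensity with signal-to-noise per printed feature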
[17] = probe aShh binding to arrayed compounds – biochemical, biotinylated probe, 635/667 nm fluorescence, primary screen (AID 1114); settings: small-molecule microarray, higher = more signal;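 also: probe is biotin-labelled aShh protein from a stem cell growth factor screen; measures binding of labelled protein to compounds printed on the slide; score merges feature fluorescence at 667 nm with signal-to-noise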
[18] = probe aNog binding to arrayed compounds – biochemical, biotinylated probe, 635/667 nm fluorescence, primary screen (AID 1115); settings: small-molecule microarray, higher = more signal;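 also: probe is biotinylated aNog protein used at 0.15 µg/mL for 1 h at 4 C; z-score combines 667 nm fluorescence of each spot with its signal to noise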
[19] = target: Torsin-1A-interacting protein 1 (Homo sapiens) (UniProt Q5JTV8); experiment: compound microarray binding of lysate hLAP1 – cell lysate, small-molecule microarray, COS7 lysate, 635/667 nm fluorescence, primary screen (AID 1116); settings: 635 nm fluorescence, higher = more signal
Chain of Torsin-1A-interacting protein 1 (Homo sapiens) (Q5JTV8 whole entry, looked up): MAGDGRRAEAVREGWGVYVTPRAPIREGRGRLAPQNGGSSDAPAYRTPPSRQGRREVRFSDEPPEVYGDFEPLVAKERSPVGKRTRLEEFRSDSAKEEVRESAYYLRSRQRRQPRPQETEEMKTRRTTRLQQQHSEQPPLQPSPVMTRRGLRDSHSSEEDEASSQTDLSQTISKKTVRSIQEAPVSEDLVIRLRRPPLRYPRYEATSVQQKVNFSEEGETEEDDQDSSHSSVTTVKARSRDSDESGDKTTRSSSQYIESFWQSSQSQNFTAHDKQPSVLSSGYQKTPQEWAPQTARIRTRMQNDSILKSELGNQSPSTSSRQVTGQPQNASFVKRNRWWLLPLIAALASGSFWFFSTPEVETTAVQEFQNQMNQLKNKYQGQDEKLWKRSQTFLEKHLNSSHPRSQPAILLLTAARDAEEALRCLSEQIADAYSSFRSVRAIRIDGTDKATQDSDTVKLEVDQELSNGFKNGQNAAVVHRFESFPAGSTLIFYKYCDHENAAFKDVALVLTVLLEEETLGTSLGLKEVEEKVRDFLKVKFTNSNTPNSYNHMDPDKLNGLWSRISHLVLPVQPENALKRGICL

[20] = target: Alpha-bungarotoxin (Bungarus multicinctus) (UniProt P60615); experiment: compounds binding labelled alpha-BTX control protein – biochemical, small-molecule microarray, Alexa647 label, 635/667 nm fluorescence, artefact control for SMM control protein annotation, profiling panel (AID 1117); settings: alpha-BTX-A647 binding fluorescence, higher = more signal
Chain of Alpha-bungarotoxin (Bungarus multicinctus) (P60615 whole entry, looked up): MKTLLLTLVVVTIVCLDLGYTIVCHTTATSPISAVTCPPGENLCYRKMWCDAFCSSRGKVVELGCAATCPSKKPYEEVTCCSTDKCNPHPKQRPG

Row | SMILES | composite z-score [1] | composite z-score [2] | composite z-score [3] | z-score [4] | composite z-score [5] | composite z-score [6] | composite z-score [7] | composite z-score [8] | composite z-score [9] | composite z-score [10] | composite z-score [11] | z-score [12] | composite z-score [13] | composite z-score [14] | composite z-score [15] | composite z-score [16] | composite z-score [17] | composite z-score [18] | composite z-score [19] | composite z-score [20]
1 | CC1(C)[C@@H]2CC(C(O)C3C=CC4C(=O)N(Cc5ccccc5)C(=O)C4N3n3cnnc3)=C[C@H]1C2 (stereo not given in full) | 0.779 | 0.454 | 0.355 | -0.0958 (inactive) | 0.801 | 1.28 | 0.0902 | 0.74 | 0.0252 | 1.2 | 1.4 | -0.254 | 0.223 | 0.549 | -0.0552 | 0.0374 | -0.271 | -0.0304 | 0.187 | 0.6
2 | COC(=O)[C@@]1(CCC(=O)OC(C)(C)C)N=C(c2ccc(OCCCO)cc2)O[C@H]1c1ccccc1N=[N+]=[N-] | 1.13 | 0.255 | 0.662 | 2.6 (inactive) | -0.113 | -0.0727 | -0.336 | 0.542 | 0.0186 | 0.431 | 0.799 | -1.85 | -0.0736 | 1.17 | 0.356 | 0.0101 | 0.178 | -0.193 | 1.06 | 0.654
3 | Oc1ccc2cc[n+](Cc3sc4ccccc4c3Cl)cc2c1 | 0.23 | 0.0518 | 0.799 | -1.74 (inactive) | 0.469 | -0.402 | -0.0568 | 0.618 | 0.481 | 1.28 | -0.317 | 0.514 | 0.0344 | -0.481 | -0.683 | -0.124 | 0.318 | -0.29 | 1.22 | 1.02
4 | COCCOC(=O)N1C(=O)[C@@]2(c3ccccc31)[C@H](C(=O)N1CCc3cc(OC)c(OC)cc3C1)[C@H]1C(=O)O[C@H](c3ccccc3)[C@H](c3ccccc3)N1[C@@H]2c1ccc(OCCO)cc1 | 1.33 | 0.232 | 0.395 | -1.27 (inactive) | 1.15 | 1.01 | 0.565 | 0.473 | 0.235 | 0.0475 | 1.02 | -1.39 | 0.295 | 1.28 | 0.366 | -0.147 | -0.0863 | 0.495 | 1.05 | 0.663
5 | COc1ccccc1CN1C(=O)c2ccccc2[C@@]2(Cc3ccccc3N(CC(C)C)C2=O)[C@@H]1c1ccc(CO)cc1 | -0.327 | -0.266 | 0.124 | -0.686 (inactive) | -0.285 | -0.882 | -0.284 | -0.0344 | 0.0603 | 0.522 | -0.461 | -0.785 | -0.389 | -0.235 | -0.69 | -0.091 | -0.214 | -0.175 | -0.247 | -0.257
6 | CC1(C)C2C=C(C(O)C3C=CC4C(=O)NC(=O)C4N3Nc3ccc(Cl)cc3Cl)C[C@@H]1C2 (stereo not given in full) | 0.213 | 1.05 | 1.16 | 2.5 (inactive) | 0.808 | 0.0644 | 0.27 | 0.745 | -0.214 | 1.08 | 0.772 | -1.45 | -0.0061 | 2.35 | 1.01 | -0.006 | 0.275 | 0.503 | 1.27 | 1.31
7 | C=C[C@H](CO[Si](CC)(CC)CC)N(Cc1ccc(OC(C)=O)c(OC)c1)S(=O)(=O)c1ccc(Br)cc1 | 0.609 | 0.964 | 0.471 | -0.0534 (inactive) | 0.365 | 0.443 | 0.275 | 0.465 | 0.0558 | 1.1 | 1.15 | -3.27 | 0.537 | 1.41 | 0.67 | 0.101 | -0.057 | 0.0481 | 1.12 | 1.23
8 | Cc1ccc(S[C@]2(C(=O)NCCCN(C)C)CC(=O)N(Cc3ccccc3C(F)(F)F)[C@@H]2c2ccc(CO)cc2)cc1 | -1.14 | 0.631 | 0.95 | 0.375 (inactive) | -0.904 | -0.761 | -0.636 | -1.47 | -0.798 | 0.94 | -0.812 | -0.767 | -1.89 | -0.168 | 0.0625 | -0.0944 | 0.0893 | 0.216 | 0.122 | 0.266
9 | N#Cc1ccc(NN2C(C(O)C(c3ccccc3)c3ccccc3)C=CC3C(=O)N(c4ccccc4)C(=O)C32)cc1 (stereo not given) | 0.793 | 0.609 | 0.725 | -0.327 (inactive) | 1.2 | 1.28 | -0.0158 | 0.864 | -1.06 | 0.0017 | 1.46 | -0.734 | 0.0908 | 1.87 | 0.609 | 0.0768 | 0.392 | 1.72 | 0.307 | 1.91
10 | CN1C(=O)C2C=CC(C(O)c3ccco3)N(Nc3ccccc3)C2C1=O (stereo not given) | 0.307 | 0.44 | 0.338 | 0.883 (inactive) | 0.953 | 0.386 | 0.466 | 0.523 | 0.519 | 1.16 | 0.282 | 0.0751 | 0.232 | -0.276 | -0.833 | -0.0192 | 0.199 | -0.165 | 0.272 | 0.35
11 | CC(C)C(=C=CC[C@@H](O)c1ccc(OCCO)cc1)C[C@@H](O)c1ccccn1 | 0.595 | -0.0166 | -0.495 | 0.106 (inactive) | 1.6 | 0.854 | 0.124 | 1.06 | 1.76 | 0.59 | 0.323 | -0.218 | 1.21 | -0.315 | -0.113 | -0.0721 | -0.0709 | -0.0926 | 1.08 | -0.0878
